Data from PubChem BioAssay AID1851 (National Center for Advancing Translational Sciences (NCATS), 2009).
“And” between values parts separate entries of the source, which are not always exact repeats. Identical values can stand only once. Out of some 16,000 compounds screened, about 5,100 (32%) were called active. Not shown: some 25% with an inconclusive outcome. Some of the results follow. A number with no mark means an inactive call. The call rests on the fitted dose curve; in most records, active means well fitted curve in the direction sought with a large enough effect; inconclusive means small, poorly fitted or top-dose-only effect, or effect the other way; inactive means no such curve, though single readings can be large or run the other way.

These compounds were tested against Cytochrome P450 3A4 (Homo sapiens) (UniProt P08684) (assay: Cytochrome panel assay with activity outcomes). Settings: recombinant CYP, pro-luciferin dealkylation, luminescence, p450-cyp3a4; series mostly up to 57.1 µM.
Chain of Cytochrome P450 3A4 (Homo sapiens) (P08684 whole entry, looked up): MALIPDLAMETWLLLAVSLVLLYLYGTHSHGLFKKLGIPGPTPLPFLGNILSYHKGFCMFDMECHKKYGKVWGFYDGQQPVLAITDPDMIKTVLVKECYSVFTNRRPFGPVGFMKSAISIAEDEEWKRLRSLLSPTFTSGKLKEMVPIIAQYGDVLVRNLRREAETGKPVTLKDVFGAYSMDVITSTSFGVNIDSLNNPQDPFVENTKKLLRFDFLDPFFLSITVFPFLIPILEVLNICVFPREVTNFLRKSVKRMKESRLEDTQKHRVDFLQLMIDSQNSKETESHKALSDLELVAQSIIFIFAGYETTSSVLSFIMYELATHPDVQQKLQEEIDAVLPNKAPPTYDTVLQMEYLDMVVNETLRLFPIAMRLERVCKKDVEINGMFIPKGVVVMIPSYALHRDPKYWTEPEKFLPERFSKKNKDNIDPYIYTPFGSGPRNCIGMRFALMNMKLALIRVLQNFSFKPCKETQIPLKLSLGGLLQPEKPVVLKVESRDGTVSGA
On the % scale 0 is the no-effect control and ±100 the full control effect.

| Structure (SMILES) | activity, negative = inhibition | AC50 |
| --- | --- | --- |
| CCCN1CCC[C@H](c2cccc(C#N)c2)C1 | inactive | – |
| COc1cc2c(cc1OC)[C@H](C)NCC2 | -4.58% [at 25.6 µM] | – |
| N#CCCCC[N+]12CN3CN(CN(C3)C1)C2 | -1.78% [at 11.4 µM] | – |
| COc1cc2c(cc1O)C[C@@H]1c3c(cc(O)c(OC)c3-2)CCN1C | -12.7% [at 11.4 µM] | – |
| O=C(c1cc(=O)[nH]c2ccc(Br)cc12)N1CCC2(CC1)OCCO2 | inactive | – |
| c1ccc(CN2CCCC3(CCNCC3)C2)cc1 | inactive | – |
| C[N+]1([O-])[C@@H]2CC(OC(=O)[C@@H](CO)c3ccccc3)C[C@@H]1[C@H]1O[C@H]12 (stereo not given in full) | inactive | – |
| C[C@H]1CC[C@@]2(NC1)O[C@@H]1C[C@H]3[C@@H]4CC=C5C[C@@H](O)CC[C@]5(C)[C@@H]4CC[C@]3(C)[C@@H]1[C@@H]2C | inactive | – |
| CS(=N)(=O)CC[C@H](N)P(=O)(O)O (stereo not given in full) | 1.43% [at 11.4 µM] | – |
| CC(C)COC(=O)OCN1C(=O)CN(CCN2CC(=O)N(COC(=O)OCC(C)C)C(=O)C2)CC1=O | – | 25.1 µM (active) |
| NC(N)=NCCC[C@H](N)C(=O)O | inactive | – |
| O=C(Cc1ccc(Cl)c(Cl)c1)N1CCCC[C@H]1CN1CCCC1 | – | 15.8 µM (active) and 7.94 µM (active) |
| NC(N)=NN=Cc1c(Cl)cccc1Cl | inactive | – |
| C=C(C)c1ccccc1 (tested in a mixture with another compound) | -22.2% [at 11.4 µM] | – |
| Nc1nc(N)c(Cn2ccnc2)c(=O)[nH]1 | -3.48% [at 11.4 µM] | – |
| C[C@]12CC[C@H]3c4ccc(O)cc4CC[C@@H]3[C@H]1CC[C@@H]2OC(=O)CCc1ccccc1 | -2.52% [at 11.4 µM] | – |
| COCCCNC(=S)NC1CC2CCCC(C1)N2Cc1cccs1 (stereo not given) | inactive | – |
| CCCc1cc2c(n1Cc1cccc(Cl)c1)C(C)C1CN(C(=O)c3ccccc3)C(C)(C(=O)OC)C21 (stereo not given) | – | 5.01 µM (active) |
| Cc1ccc(S(=O)(=O)O[C@H]2CN3CCC2CC3)cc1 | -7.01% [at 11.4 µM] | – |
| CN1C(=O)C(=Cc2ccc(N3CCCCC3)o2)C(=O)N(C)C1=S | inactive | – |
| NC(N)=Nc1ccc2[nH]c3c(c2c1)C[C@]1(O)[C@@H]2Cc4ccc(O)c5c4[C@]1(CCN2CC1CC1)[C@@H]3O5 | inactive | – |
| O=C1c2cc([N+](=O)[O-])ccc2-c2ccc3c4ccc5c6c(ccc(c7ccc1c2c73)c64)C(=O)c1cc([N+](=O)[O-])ccc1-5 | -21% [at 11.4 µM] | – |
| CC[N@+]1(C)CCC[C@@H](OC(=O)C(O)(c2ccccc2)c2ccccc2)C1 | inactive | – |
| COc1ccc(CNC(=O)/C=C\c2ccc3[nH]cc(CCN(C)C)c3c2)cc1 | – | 15.8 µM (active) |

| Structure (SMILES) | activity, negative = inhibition | AC50 |
| --- | --- | --- |
| C[C@H](Br)C(=O)c1ccc2cc(Br)c3ccccc3c2c1 | -23.5% [at 11.4 µM] | – |
| NC(=NCCc1ccc(I)cc1)SCCCc1cnc[nH]1 | – | 0.794 µM (active) |
| COc1ccc2c(c1O)-c1c(OC)c(OC)cc3c1[C@H](C2)N(C)CC3 | -1.12% [at 25.6 µM] | – |
| NO | inactive | – |
| O=C1CC[C@]2(O)[C@H]3Cc4ccc(O)c5c4[C@@]2(CCN3CC2CC2)[C@@H]1O5 | inactive | – |
| Cc1ccc(N(C)C(=O)Oc2cccc3ccc(C)nc23)cc1 | – | 15.8 µM (active) |
| O=P(c1ccccc1)(c1ccccc1)N1CC2(CC2)CC(O)(c2ccccc2)C1 (stereo not given) | inactive | – |
| COc1ccc(C[C@@H](N)c2ccc(OC)cc2)cc1 | -30.1% [at 11.4 µM] | – |
| C[C@@H]1O[C@H](O[C@@H]2C[C@@H](O)[C@]3(CO)[C@H]4[C@H](O)C[C@]5(C)[C@@H](C6=CC(=O)OC6)CC[C@@]5(O)[C@@H]4CC[C@]3(O)C2)[C@@H](O)[C@H](O)[C@H]1O | inactive | – |
| COCCNC(=S)N1C2CCC1CC(NC(=O)NC13CC4CC(CC(C4)C1)C3)C2 (stereo not given) | – | 3.16 µM (active) |
| COc1cc([C@@H](O)CN)ccc1O | inactive | – |
| N[C@@H](CP(=O)(O)O)C(=O)O | -3.52% [at 11.4 µM] | – |
| C[C@](N)(CCP(=O)(O)O)C(=O)O | inactive | – |
| CCOC(=O)c1ncn2c1CN(C)C(=O)c1cc(F)ccc1-2 | inactive | – |
| Cc1cc(OC(=O)CCCNC(=O)OC(C)(C)C)c2c3c(c(=O)oc2c1)CCC3 | 4.44% [at 2.29 µM] | – |
| CN1CCC2(CC1)CCN(C(=O)Oc1ccccc1)CC2 | inactive | – |
| CC[N+](C)(C)c1cccc(O)c1 | inactive | – |
| COc1ccc(Cn2c(N)c(C(=O)NCc3ccco3)c3nc4ccccc4nc32)cc1 | – | 11.2 µM (active) |
| C=Cn1ccnc1P(=S)(c1nccn1C=C)C1CCCCC1 | – | 1.26 µM (active) |
| O=c1c2ccccc2nc(N2CCCC2)n1-c1ccc(Cl)cc1 | – | 12.6 µM (active) |
| O=[N+]([O-])O[C@H]1CO[C@H]2[C@H]1OC[C@@H]2O[N+](=O)[O-] | -2.14% [at 25.6 µM] | – |
| C[C@@H]1O[C@@H](O[C@H]2C[C@@H](O)[C@]3(CO)[C@@H]4[C@@H](O)C[C@]5(C)[C@H]([C@@H]6COC(=O)C6)CC[C@@]5(O)[C@H]4CC[C@@]3(O)C2)[C@H](O)[C@H](O)[C@@H]1O | inactive | – |
| Clc1cnc(Oc2ccc(Oc3ncc(Cl)cc3Cl)cc2)c(Cl)c1 | inactive | – |
| CCCN(CCC)C1Cc2cc(OC)c(OC)cc2C1 | inactive | – |

| Structure (SMILES) | activity, negative = inhibition | AC50 |
| --- | --- | --- |
| Cc1ncsc1CCCl | inactive | – |
| N[C@H](C(=O)O)c1cc(=O)[nH]o1 | inactive | – |
| COc1ccc(C[C@@H]2NC[C@H](O)[C@@H]2OC(C)=O)cc1 | -16.7% [at 25.6 µM] | – |
| Nc1nnnn1CCO | -6.3% [at 11.4 µM] | – |
| CNC[C@H](O)c1ccc(O)cc1 | inactive | – |
| COC(=O)N1CCC2(CCCN(C)C2)CC1 | inactive | – |
| COc1ccc(C[C@H]2NC[C@H](O)[C@@H]2OC(C)=O)cc1 | inactive | – |
| CN(C)CS/C(N)=N/[C@H](O)C(Cl)(Cl)Cl | -7.61% [at 11.4 µM] | – |
| O=[N+]([O-])c1ccc(S(=O)(=O)Cc2ccccc2)c([N+](=O)[O-])c1 | – | 0.316 µM (active) |
| C[C@H]1CC[C@]2(OC1)O[C@@H]1C[C@@H]3[C@@H]4CC[C@H]5C[C@@H](O)CC[C@]5(C)[C@@H]4CC(=O)[C@@]3(C)[C@H]1[C@@H]2C | inactive | – |
| C[N+]1(C)[C@@H]2CC[C@H]1CC(OC(=O)c1c[nH]c3ccccc13)C2 (stereo not given in full) | – | 7.94 µM (active) |
| CCCCCCCCCC[Si](C)(C)CCC(=O)N[C@@H](Cc1ccc(C)cc1)c1ccccc1 | inactive | – |
| O=C(O)c1ccccc1-c1c2cc(Br)c(=O)cc-2oc2[c]([Hg])c(O)c(Br)cc12 | -27.4% [at 25.6 µM] | – |
| NC(N)=NCCN=C(N)N | 0.983% [at 11.4 µM] | – |
| Cc1c2ccncc2c(C)c2c1[nH]c1ccccc12 | – | 0.158 µM (active) |
| N[C@H](CP(=O)(O)O)C(=O)O | inactive | – |
| CO[C@@H](C)[C@](O)(C(=O)OCC1=CCN2CC[C@@H](O)[C@H]12)C(C)C | inactive | – |
| COCOc1ccc(Br)cc1C(=O)/C=C\c1ccc2c(c1)OCO2 | – | 3.16 µM (active) |
| CCC1(CCSC(=N)N)C(=O)NC(=O)NC1=O | -21.7% [at 11.4 µM] | – |
| CC(C)[C@]1(O)[C@@H](OC(=O)c2ccc[nH]2)[C@]2(O)[C@@]3(C)C[C@@]4(O)O[C@@]5([C@H](O)[C@@H](C)CC[C@]35O)[C@]2(O)[C@]41C | -24.6% [at 11.4 µM] | – |
| COc1ccc(OCC(=O)Nc2ccc(Cl)cc2C(=O)c2ccccc2)cc1 | – | 2.24 µM (active) |
| OCc1cnc[nH]1 | inactive | – |
| O=c1oc(Cl)c(Cl)c2ccccc12 | inactive | – |
| N[C@@H](CSC1c2ccccc2-c2ccccc21)C(=O)O | -17.3% [at 11.4 µM] | – |

| Structure (SMILES) | activity, negative = inhibition | AC50 |
| --- | --- | --- |
| NCc1cc(=O)[nH]o1 | inactive | – |
| NS(=O)(=O)C[C-]1C=C[CH]([Sb-]([Cl])([Cl])([Cl])([Cl])[Cl])C=C1.c1ccncc1 (stereo not given) | 7.76% [at 11.4 µM] | – |
| COC(=O)C1=CCCN(C)C1 | inactive | – |
| COc1cc2c(cc1OC)[C@@]13CCN4CC5=CCO[C@H](CC(=O)O)[C@@H]([C@H]1N2)[C@H]5C[C@H]43 | -10.2% [at 11.4 µM] | – |
| C/C(=C\C=C/[C@@H](C)C(=O)O)[C@H]1CN[C@H](C(=O)O)[C@@H]1CC(=O)O | inactive | – |
| O=C(O)CCCc1ccc(N(CCCl)CCCl)cc1 | -11.3% [at 25.6 µM] | – |
| CCC(=O)O[C@@](Cc1ccccc1)(c1ccccc1)[C@@H](C)CN(C)C | – | 5.01 µM (active) |
| c1cncc(CNc2cc(-c3ccc4c(c3)OCO4)ncn2)c1 | – | 0.794 µM (active) |
| Cc1nc2ccccc2cc1C[N+]12CN3CN(CN(C3)C1)C2 | -6.46% [at 11.4 µM] | – |
| N[C@H](CCCCCP(=O)(O)O)C(=O)O | inactive | – |
| NCCc1c[nH]c2ccc(C(N)=O)cc12 | inactive | – |
| S=P(C1CCCCC1)(C1CCCCC1)[C@H](c1cccnc1)N1CCCC1 | – | 3.16 µM (active) |
| CCCCc1nc2ccccc2c(=O)n1-c1ccc(Cl)cc1[N+](=O)[O-] | inactive | – |
| CCCN(CCC)[C@@H]1CCc2c(OC)cccc2[C@@H]1C | inactive | – |
| Oc1ccc2c3c1O[C@H]1c4c(c5ccccc5n4Cc4ccccc4)C[C@]4(O)[C@H](C2)N(CC2CC2)CC[C@@]314 | – | 10 µM (active) |
| O=C(Nc1cccc(F)c1)N1CC2(CCNCC2)C1 | inactive | – |
| Cc1ccc(N=Nc2c(O)[nH]c(=O)[nH]c2=O)c([N+](=O)[O-])c1 | inactive | – |
| O=C(NCP(=O)(O)O)c1cccnc1 | -14.3% [at 11.4 µM] | – |
| C[C@@H]1Cc2cc3c(cc2C(c2ccc(N)cc2)=NN1)OCO3 | – | 2.51 µM (active) |
| O[C@@H](c1cc(-c2ccccc2)nc2c1ccc1ccccc12)[C@@H]1CCCCN1 | -0.102% [at 11.4 µM] | – |
| CC(O)(CS(=O)(=O)c1ccccc1)C(=O)Nc1cccc(C(F)(F)F)c1 (stereo not given) | – | 4.47 µM (active) |
| C[C@@H]1[C@H]2C=C[C@@H]1[C@@H](c1c3ccc(=O)c(O)c-3oc3c(O)c(O)ccc13)[C@@H]2C(=O)O | -0.366% [at 11.4 µM] | – |
| CC(=O)NCCc1c[nH]c2ccccc12 | inactive | – |
